Counter-ions that a name gives are not always drawn.
system: Saccharomyces cerevisiae; assay: fraction of cells in G1 phase (DNA content, flow cytometry); higher = more cells with unreplicated DNA (G1 delay); conditions: temperature: 30 C; YPD; BY4741 PDR5+ SNQ2+; drug added to: actively dividing cells; 4.33 h
Experimental: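 S. cerevisiae cultures in YPD at 30°C were treated with each drug of the Enzo FDA-approved library at 20 µg/ml (final µM given per drug). Cells were fixed after 6–7 h (S1) or 6 h (S2), or after 4.33 h for BY4741 (S3), then stained with SYTOX Green. %G1 is the Dean-Jett-Fox G1 peak area divided by the G1+G2/M peak areas, written as a fraction and averaged over at least two independent experiments. DMSO reference: mean ~0.49; >0.60 is called High G1 and <0.3876 Low G1. Scale: lower means mitotic delay.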

| SMILES | fraction of cells in G1 phase |
| --- | --- |
| C[C@@H]1CC[C@H]2[C@@H](C)C(=O)O[C@@H]3O[C@@]4(C)CC[C@@H]1[C@]32OO4 [Artemisinin] (70.8367 µM) | 0.5 |
| C[C@]12CC[C@H](O)CC1=CC[C@@H]1[C@@H]2CC[C@]2(C)C(=O)CC[C@@H]12 [Dehydroepiandrosterone] (69.34 µM) | 0.501 |
| CCCCC(C#N)(Cn1cncn1)c1ccc(Cl)cc1 (stereo unspecified) [Myclobutanil] (69.2563 µM) | 0.536 |

same assay, conditions: temperature: 30 C; YPD; JTY2953 pdr5 snq2 (sensitized); drug added to: actively dividing cells; 6 h

| SMILES | fraction of cells in G1 phase |
| --- | --- |
| C[C@@H]1CC[C@H]2[C@@H](C)C(=O)O[C@@H]3O[C@@]4(C)CC[C@@H]1[C@]32OO4 [Artemisinin] (70.8367 µM) | 0.691 |
| C[C@]12CC[C@H](O)CC1=CC[C@@H]1[C@@H]2CC[C@]2(C)C(=O)CC[C@@H]12 [Dehydroepiandrosterone] (69.34 µM) | 0.719 |
| C[C@]12Cc3c[nH]nc3C[C@@H]1CC[C@@H]1[C@@H]2CC[C@@]2(C)[C@H]1CC[C@]2(C)O [Stanozolol] (60.8824 µM) | 0.497 |
| O=c1[nH]c2ccccc2n1C1CCN(CCCC(c2ccc(F)cc2)c2ccc(F)cc2)CC1 [Pimozide] (43.3313 µM) | 0.344 |
| CCCCC(C#N)(Cn1cncn1)c1ccc(Cl)cc1 (stereo unspecified) [Myclobutanil] (69.2563 µM) | 0.766 |

same assay, conditions: temperature: 30 C; YPD; JTY2953 pdr5 snq2 (sensitized); drug added to: cultures diluted from stationary phase; 6-7 h

| SMILES | fraction of cells in G1 phase |
| --- | --- |
| CCCN1C[C@H](CSC)C[C@@H]2c3cccc4[nH]cc(c34)C[C@H]21 [Pergolide mesylate] (63.5937 µM) | 0.489 |
| CN1C[C@@H](NS(=O)(=O)N(C)C)C[C@@H]2c3cccc4c3c(cn4C)C[C@H]21 [Mesulergine HCl] (55.1728 µM) | 0.547 |
| Cc1c(N)nc(C(CC(N)=O)NCC(N)C(N)=O)nc1C(=O)NC(C(=O)NC(C)C(O)C(C)C(=O)NC(C(=O)NCCc1nc(-c2nc(C(=O)NCCC[S+](C)C)cs2)cs1)C(C)O)C(O[C@@H]1O[C@@H](CO)[C@@H](O)[C@H](O)[C@@H]1O[C@H]1O[C@H](CO)[C@@H](O)[C@H](OC(N)=O)[C@@H]1O)c1cnc[nH]1 (stereo partly specified) [Bleomycin sulfate] (14.1285 µM) | 0.924 |
| Cc1cccc(C)c1NC1=NCCCS1 [Xylazine HCl] (90.7693 µM) | 0.506 |
| C[C@@H]1CC[C@H]2[C@@H](C)C(=O)O[C@@H]3O[C@@]4(C)CC[C@@H]1[C@]32OO4 [Artemisinin] (70.8367 µM) | 0.613 |
| C[C@]12CC[C@H](O)CC1=CC[C@@H]1[C@@H]2CC[C@]2(C)C(=O)CC[C@@H]12 [Dehydroepiandrosterone] (69.34 µM) | 0.633 |
| Oc1ccc2c3c1O[C@H]1c4[nH]c5ccccc5c4C[C@@]4(O)[C@@H](C2)N(CC2CC2)CC[C@]314 [Naltrindole HCl] (48.2499 µM) | 0.504 |
| CC(C)NCC(O)c1ccc(N)c(C#N)c1 (stereo unspecified) [Cimaterol] (91.2039 µM) | 0.493 |
| O=C1CC[C@@]2(O)[C@H]3Cc4ccc(O)c5c4[C@@]2(CCN3CC2CC2)[C@H]1O5 [Naltrexone HCl] (58.5805 µM) | 0.509 |
| C[C@]12Cc3c[nH]nc3C[C@@H]1CC[C@@H]1[C@@H]2CC[C@@]2(C)[C@H]1CC[C@]2(C)O [Stanozolol] (60.8824 µM) | 0.801 |
| O=C1C[C@@H]2OCC=C3CN4CC[C@]56c7ccccc7N1[C@H]5[C@H]2[C@H]3C[C@H]46 [Strychnine HCl] (59.8047 µM) | 0.497 |
| CC(N)C(O)c1ccccc1 (stereo unspecified) [Phenylpropanolamine] (132.266 µM) | 0.466 |
| O=c1[nH]c2ccccc2n1C1CCN(CCCC(c2ccc(F)cc2)c2ccc(F)cc2)CC1 [Pimozide] (43.3313 µM) | 0.85 |
| CC(O)(CS(=O)(=O)c1ccc(F)cc1)C(=O)Nc1ccc(C#N)c(C(F)(F)F)c1 (stereo unspecified) [Bicalutamide] (46.4705 µM) | 0.493 |
| O=P1(N(CCCl)CCCl)NCCCO1 (stereo unspecified) [Cyclophosphamide monohydrate] (76.6021 µM) | 0.501 |
| CN(C)[C@@H]1C(=O)C(C(N)=O)=C(O)[C@@]2(O)C(=O)C3=C(O)c4c(O)cccc4[C@@](C)(O)[C@H]3C[C@@H]12 [Tetracycline] (44.9999 µM) | 0.471 |
| N[C@@H](Cc1ccc(N(CCCl)CCCl)cc1)C(=O)O [Melphalan] (65.5294 µM) | 0.45 |

| SMILES | fraction of cells in G1 phase |
| --- | --- |
| C[N+](C)(C)CCCCCCCCCC[N+](C)(C)C [Decamethonium 2Br] (77.371 µM) | 0.472 |
| C#CCN(C)C(C)Cc1ccccc1 (stereo unspecified) [Deprenyl] (89.4055 µM) | 0.518 |
| c1ccc2c(c1)OCC(C1=NCCN1)O2 (stereo unspecified) [Idazoxan] (97.9286 µM) | 0.48 |
| CCCC(=O)OCC[N+](C)(C)C [Butyrylcholine Cl] (114.768 µM) | 0.504 |
| CCN(C)C(=O)Oc1cccc([C@H](C)N(C)C)c1 [Rivastigmine] (79.8902 µM) | 0.504 |
| CO[C@]12C[C@@H](COC(=O)c3cncc(Br)c3)CN(C)[C@@H]1Cc1cn(C)c3cccc2c13 [Nicergoline] (41.2884 µM) | 0.481 |
| C=C1C[C@@H]2[C@H](CC[C@]3(C)C(=O)CC[C@@H]23)[C@@]2(C)C=CC(=O)C=C12 [Exemestane] (67.4764 µM) | 0.567 |
| NCCCNCCSP(=O)(O)O [Amifostine] (93.3599 µM) | 0.512 |
| C=CCN1CC[C@]23c4c5ccc(O)c4O[C@H]2C(=O)CC[C@@]3(O)[C@H]1C5 [Naloxone HCl] (61.0904 µM) | 0.488 |
| C=CCN1CC[C@]23c4c5ccc(O)c4O[C@H]2/C(=N/N=C2\CC[C@@]4(O)[C@H]6Cc7ccc(O)c8c7[C@@]4(CCN6CC=C)[C@H]2O8)CC[C@@]3(O)[C@H]1C5 [Naloxonazine 2HCl] (30.7323 µM) | 0.456 |
| CC(C)C[C@H]1C(=O)N2CCC[C@H]2[C@]2(O)O[C@](NC(=O)[C@@H]3C=C4c5cccc6[nH]c(Br)c(c56)C[C@H]4N(C)C3)(C(C)C)C(=O)N12 [Bromocriptine mesylate] (30.5525 µM) | 0.529 |
| C[C@@H]1CN([C@H]2CC[C@](C#N)(c3ccc(F)cc3)CC2)CC[C@]1(C(=O)O)c1ccccc1 [Levocabastine HCl] (47.5588 µM) | 0.468 |
| COc1ccc2c(c1)[C@]13CCCC[C@@H]1[C@H](C2)N(C)CC3 [Dextromethorphan HBr] (73.6903 µM) | 0.503 |
| Oc1ccc2c3c1O[C@H]1[C@@H](O)CC[C@@]4(O)[C@@H](C2)N(CC2CCC2)CC[C@]314 [Nalbuphine HCl] (55.9513 µM) | 0.469 |
| CC(=O)O[C@H]1C[C@@H]2CC[C@@H]3[C@H](CCC4(C)[C@H]3C[C@H]([N+]3(C)CCCCC3)[C@@H]4OC(C)=O)C2(C)C[C@@H]1[N+]1(C)CCCCC1 (stereo partly specified) [Pancuronium Br] (34.9114 µM) | 0.487 |
| CCCCC(C#N)(Cn1cncn1)c1ccc(Cl)cc1 (stereo unspecified) [Myclobutanil] (69.2563 µM) | 0.667 |

— the supplement of paper PMC3342239
